# Assay results taken from ChEMBL document CHEMBL4513216, “Probing the Open Global Health Chemical Diversity Library for Multistage-Active Starting Points for Next-Generation Antimalarials” (ACS Infect Dis, 2020).
# The whole screen tested about 69,000 compounds, of which about 8,600 (12%) showed an effect of 50% or more. This is one part of a sample in which strong results are shown more often than they occur.
# Test system: Plasmodium berghei
# Test: Screen against P. berghei liver stage (PbLuc), transformed with Luciferase, at 10uM
# Assay type: functional, HepG2
# Conditions: tested at 10 uM
row,SMILES,INHIBITION
1,CCn1cc2c(n1)C(COC)CN(C(=O)CCOc1ccccc1)C2 (stereo not given),-37.9%
2,COc1c(CNCc2ccnc(N3CCOCC3)c2)c(C)nn1C,19.4%
3,O=C(c1ccccc1)N1CCC[C@]2(C[C@@H](OCc3ccccn3)CO2)C1,49.7%
4,Cc1noc(C)c1CNC(C(=O)N1CCOCC1)C(C)C (stereo not given),22.2%
5,CC(=O)N1CCCC(Cc2cnc(C(=O)N3CCC(C)CC3)cn2)C1 (stereo not given),6.32%
6,CC(C)c1ncc(CN2CCC(CO)C2)cn1 (stereo not given),8.72%
7,Cc1cccc(SC2CCN(Cc3nc(CC4CC4)no3)CC2)c1,11.9%
8,CC(C)N(Cc1ccccc1)C(=O)NCCNC(=O)c1cccnc1,-17.8%
9,Cc1cc(=O)[nH]c(-n2nc(C3CC3)cc2N)n1,68.9%
10,CCN(CC)C(=O)CCNC(=O)N(C)Cc1ccc(SC)c(OC)c1,8.97%
11,O=C(NCC1CCOC1)Nc1ccc(Oc2ccc(F)cc2)nc1 (stereo not given),3.67%
12,COc1cc(N2CCC3(CC2)OCC(=O)NC3C)ncn1 (stereo not given),10.6%
13,Cc1nc(N2CCOCC2)nc2c1CCN(Cc1nccn1C)CC2,38.5%
14,CC(=O)N1CCC1c1cc(N2CCNC(=O)C2)nc(C)n1 (stereo not given),12.84%
15,Cc1nc(C(=O)N2CCN(C(=O)C3CCC3)[C@@H]3CS(=O)(=O)C[C@@H]32)cs1,33.1%
16,N#Cc1ccsc1N1CCC(Sc2ncc[nH]2)C1=O (stereo not given),27.6%
17,O=C(CCC1CCCN(C(=O)CCc2ccc(F)c(F)c2)C1)NC1CC1 (stereo not given),75.4%
18,CN(C)S(=O)(=O)N1CCC[C@]2(C[C@@H](Oc3ncccc3F)CO2)C1,20.6%
19,Cn1cc(Cl)cc1C(=O)N1CCC2(CCCN(CC3CCC3)C2=O)C1 (stereo not given),19.5%
20,CN(C)C1CCN(C(=O)c2ccnn2-c2ccc3ccccn23)CC1,4.98%
21,Cc1oncc1C(=O)N1CC[C@H]2[C@@H]1CCC(=O)N2CC1CC1,55.4%
22,CNc1nc(C(=O)N2CCn3nc(C(=O)OC)cc3C2)cs1,9.16%

row,SMILES,INHIBITION
1,Cn1ncc(NCc2cc(F)cc(F)c2)c(Cl)c1=O,8.48%
2,Cn1cc(CN(Cc2ccccc2)CC(O)c2cccs2)cn1 (stereo not given),-58.4%
3,COC(=O)COc1ccc(-c2noc(C3CCCO3)n2)cc1 (stereo not given),8.59%
4,Cc1ccc(C(=O)N2CC[C@@H]3[C@H]2CCC(=O)N3c2ccccc2)o1,31.8%
5,Cc1ccc(C(O)CN(C)Cc2cnn(C)c2)cc1C (stereo not given),28.7%
6,c1ccc(-c2nnc(N3CCCC4(CCOC4)C3)s2)cc1 (stereo not given),56.5%
7,Cc1cc2ncn(C(=O)N3CCCCC3)c2cc1C,-16%
8,COc1ccccc1OC1CN(C(=O)Cc2c(C)nc3ccccn23)C1,-7.2%
9,O=C1N(CC2CC2)CCCC1(O)CN1CCc2[nH]ncc2C1 (stereo not given),79.1%
10,COc1ccc2cc(CNc3c(C)nn(C(C)C)c3C)ccc2c1,62.8%
11,O=C(Cn1c(=O)oc2ccccc21)N1Cc2cncnc2C1,15.4%
12,CSCCC(=O)N[C@H]1CC[C@H](Nc2nccc(-c3ccncc3)n2)C1,0.923%
13,COCCN1CCN(c2ccc(C)nn2)Cc2ccc(C)nc21,51.2%
14,Cc1cc(C)c(CNc2ncnc3ccccc23)c(=O)[nH]1,14.7%
15,CN(C)C(=O)COc1ccccc1CNC1CCc2ncnn2C1 (stereo not given),33.6%
16,Cc1nc(COCc2cnc3n2CCN(C(=O)C2CC2)C3C)cs1 (stereo not given),33%
17,O=C(CCn1ncc2c(Cl)cccc21)NCC1CC1,68.9%
18,Cc1nc(CN(C)S(=O)(=O)c2ccccc2C(F)(F)F)no1,11.3%
19,Cc1cn(CC(=O)Nc2cc(C(C)C)nn2C)cn1,-0.273%
20,O=C(N1CCCC1)N1C[C@@H](OCc2cccnc2)[C@H]2OCCC[C@H]21,-55.7%
21,Cc1nnc2n1CCN(C(C(=O)NC(C)C)c1ccccc1)C2 (stereo not given),15.2%
22,O=C(NCCNc1ncccn1)C1CC(=O)N(CC(F)(F)F)C1 (stereo not given),19.5%

row,SMILES,INHIBITION
1,CN(C(=O)CCc1ccsc1)S(C)(=O)=O,37.4%
2,Cc1cc(C)cc(C(=O)N2CCN(C(=O)N(C)C)CC2(C)C)c1,18.6%
3,COCCN1CCN(CC(=O)N(C)Cc2ccsc2)CC1,65.7%
4,CN(Cc1cccc(C#N)c1)C(=O)C1CC(c2cccc(F)c2)=NO1 (stereo not given),8.38%
5,Clc1cccc(CNc2cnn(CCN3CCCCC3)c2)c1,21.2%
6,COCCn1cnc2ccc(NC(=O)c3ccccn3)cc2c1=O,19.4%
7,Cc1ocnc1CNC(=O)Nc1ccc(N2CCOC(C)C2)cc1 (stereo not given),25.8%
8,Cc1cc(F)ccc1S(=O)(=O)NCC(O)c1cccn1C (stereo not given),-1.99%
9,Cc1ccc(N2CCCC(NCc3ccc4c(c3)OCCO4)C2)nn1 (stereo not given),-19.4%
10,Cn1cc(CN2C[C@@H](NC(=O)c3cscn3)[C@H]3OCCC[C@H]32)cn1,-4.88%
11,Cc1cnn(CCNCC(=O)N2CCN(c3ccccn3)CC2)c1,-0.613%
12,c1csc(CN2C[C@@H]3OCCN(CC4CCCO4)[C@@H]3C2)c1 (stereo not given in full),-21.5%
13,Cn1cc(Cl)cc1C(=O)N1CCCN(Cc2nccn2C)CC1,0.16%
14,O=C(c1ccncc1)N1CCC(Oc2cccc(C(F)(F)F)c2)CC1,10.5%
15,CN(Cc1cncnc1)Cc1cn2c(n1)CN(C1CCOC1)CC2 (stereo not given),1.28%
16,COCCn1nc(C(=O)N2CCOCC2C)ccc1=O (stereo not given),47.6%
17,Cn1cc(C2CCCN2C(=O)c2ccc(OCC3CC3)nc2)cn1 (stereo not given),-27%
18,Cc1c(C(=O)N2CCCC(n3nnc4cc(F)ccc43)C2)cnn1C (stereo not given),2.71%
19,Cc1noc(-c2ccc(N3CCN(Cc4ncccc4C)CC3)nc2)n1,17.1%
20,CN(C)C(=O)CN1C(=O)[C@@H]2CC[C@H]1CN(Cc1ccccc1C#N)C2,23.9%
21,CS(=O)(=O)N1CCCCC12CCCN(Cc1nccs1)C2 (stereo not given),60.3%
